Measured values taken from PubChem BioAssay (Tox21).
Records with an inconclusive call do not appear. A call without a number means that no potency is given here. The source made the active and inactive calls. Calls come from the whole dose curve.

Assay: qHTS assay for small molecule agonists of the p53 signaling pathway - cell viability (AID 651633);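 note: p53RE-bla HCT reporter cells with a stable beta-lactamase p53 reporter; nearly all actives have a fitted effect of over 30% in size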
Settings: p53RE-bla HCT-116 viability, ATP luminescence, 16 h; series mostly up to 83.3 µM
Outline: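 Viability counter-read: CellTiter-Glo luminescence (30 min, room temperature) in the same p53RE-bla plates. These plates had been exposed to compounds for 16 h at 37 C.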

| SMILES | Potency |
| --- | --- |
| O=C1c2ccccc2C(=O)C1c1nc2ccccc2c(Br)c1O | inactive |
| C=CCc1ccccc1OCC(O)CNC(C)C (stereo not drawn) | inactive |
| O=C(/C=C/c1ccccc1)OCCc1ccccc1 | inactive |
| CN1C(=O)c2ccccc2C1=O | inactive |
| CC1(C)O[C@@H]2C[C@H]3[C@@H]4C[C@H](F)C5=CC(=O)C=C[C@]5(C)[C@H]4[C@@H](O)C[C@]3(C)[C@]2(C(=O)CO)O1 | inactive |

Assay: qHTS assay for small molecules that induce genotoxicity in human embryonic kidney cells expressing luciferase-tagged ATAD5 - cell viability (AID 651634); note: nearly all actives have a fitted effect of over 25% in size; note: potency is the fitted concentration of half-maximal effect
Settings: HEK293T ATAD5-luc cells viability, CellTiter-Fluor, 15.5 h; series mostly up to 83.3 µM
Outline: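 After 15.5 hr incubation with compound at 37C, 5% CO2, HEK293T ATAD5-luciferase cells received CellTiter-Fluor reagent; fluorescence intensity was quantified following 30 min at 37C.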

| SMILES | Potency |
| --- | --- |
| O=C1C(=O)c2ccccc2C(O)=C1C1CCC(c2ccc(Cl)cc2)CC1 (stereo not drawn) | inactive |
| COc1ccccc1N1CCN(CC(O)COc2cccc3ccccc23)CC1 (stereo not drawn) | inactive |
| CN1CC(=O)N2[C@H](c3ccc4c(c3)OCO4)c3[nH]c4ccccc4c3C[C@@H]2C1=O | inactive |
| O=C1c2ccccc2C(=O)C1c1nc2ccccc2c(Br)c1O | inactive |
| N#CCCN(CCO)CCO | inactive |
| CCOC(=O)C1=C(C)NC(C)=C(C(=O)OC)C1c1cccc(Cl)c1Cl (stereo not drawn) | inactive |
| O=[N+]([O-])c1ccc(O/N=C/c2cc(Br)c(O)c(Br)c2)c([N+](=O)[O-])c1 | 24.2 µM (active) |
| C/C=C/C=C/C=O | inactive |
| O=c1cc(-c2ccccc2)oc2ccc3ccccc3c12 | inactive |
| CCC(C)COC(C)=O (stereo not drawn) | inactive |
| CCOC(=O)OC(C)OC(=O)[C@@H]1N2C(=O)[C@@H](NC(=O)[C@H](N)c3ccccc3)[C@H]2SC1(C)C (stereo partly drawn) | inactive |
| Brc1cc(Br)c(Oc2cc(Br)c(Br)cc2Br)cc1Br | inactive |
| O=C1Cc2ccccc2N1c1c(Cl)cccc1Cl | inactive |
| Cc1cc(O)ccc1O | inactive |
| Cc1cc(=O)c2c(O)c3c(O)cc(=O)c4c3c3c(cc(O)c1c23)C(C)(C)C=4O | 2.66 µM (active) |
| CCCCC(CC)COP(=O)(O)O (stereo not drawn) | inactive |

| SMILES | Potency |
| --- | --- |
| c1ccc2sc(SN(C3CCCCC3)C3CCCCC3)nc2c1 | inactive |
| C[C@H]1c2cccc(O)c2C(O)=C2C(=O)[C@]3(O)C(O)=C(C(N)=O)C(=O)[C@@H](N(C)C)[C@@H]3[C@@H](O)[C@@H]21 | inactive |
| O=C(CCCN1CC=C(n2c(=O)[nH]c3ccccc32)CC1)c1ccc(F)cc1 | inactive |
| C=CCc1ccccc1OCC(O)CNC(C)C (stereo not drawn) | inactive |
| CN(C)CCC=C1c2ccccc2C=Cc2ccccc21 | inactive |
| N#CCc1ccc(Cl)cc1Cl | inactive |
| O=C(/C=C/c1ccccc1)OCCc1ccccc1 | inactive |
| CC(C)(c1ccccc1)c1ccccc1 | inactive |
| CCCCCCCCC(CCCCCC)C(=O)O (stereo not drawn) | inactive |
| Oc1c(I)cc(I)c2cccnc12 | inactive |
| CN1C(=O)c2ccccc2C1=O | inactive |
| CC(=O)Oc1ccc([N+](=O)[O-])cc1CCl | 30.6 µM (active) |
| C=C(C)C(=O)OCCOCCOC(=O)C(=C)C | inactive |
| CC(=O)N/N=C/c1ccc([N+](=O)[O-])o1 | inactive |
| CC1(C)O[C@@H]2C[C@H]3[C@@H]4C[C@H](F)C5=CC(=O)C=C[C@]5(C)[C@H]4[C@@H](O)C[C@]3(C)[C@]2(C(=O)CO)O1 | inactive |

Assay: qHTS assay for small molecule disruptors of the mitochondrial membrane potential - cell viability (AID 720634); note: nearly all actives have a fitted effect of over 20% in size; note: potency is the fitted concentration of half-maximal effect
Settings: HepG2 viability, ATP luminescence (CellTiter-Glo), 1 h; series mostly up to 83.2 µM
Outline: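 ATP-based luminescent viability readout (CellTiter-Glo, 30 min, room temperature) in HepG2 cells multiplexed with the m-MPI membrane potential dye; compound exposure lasted 1 hr at 37 C.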

| SMILES | Potency |
| --- | --- |
| COc1ccccc1N1CCN(CC(O)COc2cccc3ccccc23)CC1 (stereo not drawn) | inactive |
| CN1CC(=O)N2[C@H](c3ccc4c(c3)OCO4)c3[nH]c4ccccc4c3C[C@@H]2C1=O | inactive |
| O=C1c2ccccc2C(=O)C1c1nc2ccccc2c(Br)c1O | inactive |
| N#CCCN(CCO)CCO | inactive |
| O=[N+]([O-])c1ccc(O/N=C/c2cc(Br)c(O)c(Br)c2)c([N+](=O)[O-])c1 | 12.1 µM (active) |
| O=c1cc(-c2ccccc2)oc2ccc3ccccc3c12 | 24.3 µM (active) |
| Nc1nc2ccc([N+](=O)[O-])cc2s1 | inactive |
| CCC(C)COC(C)=O (stereo not drawn) | inactive |
| CCOC(=O)OC(C)OC(=O)[C@@H]1N2C(=O)[C@@H](NC(=O)[C@H](N)c3ccccc3)[C@H]2SC1(C)C (stereo partly drawn) | inactive |
| C[C@@H]1CN(CCCn2c3ccccc3c3ccccc32)C[C@H](C)N1 | inactive |
| Cc1cc(O)ccc1O | inactive |
| CC1(C)[C@H](C(=O)O)N2C(=O)C[C@H]2S1(=O)=O | inactive |
| CCCCCCCCOc1ccc(C(=O)O)cc1 | inactive |
| C[C@H]1c2cccc(O)c2C(O)=C2C(=O)[C@]3(O)C(O)=C(C(N)=O)C(=O)[C@@H](N(C)C)[C@@H]3[C@@H](O)[C@@H]21 | inactive |
| CCCC(C(=O)OCCN(CC)CC)(c1ccccc1)c1ccccc1 | inactive |
| CN(C)CCC=C1c2ccccc2C=Cc2ccccc21 | inactive |
| O=C(/C=C/c1ccccc1)OCCc1ccccc1 | inactive |
| CC(C)(c1ccccc1)c1ccccc1 | inactive |
| CCOc1ccc(Cc2nccc3cc(OCC)c(OCC)cc23)cc1OCC | inactive |
| CCCCCCCCC(CCCCCC)C(=O)O (stereo not drawn) | inactive |
| Oc1c(I)cc(I)c2cccnc12 | inactive |
| CC(=O)NC1(c2cccc(F)c2)CCN(CC[C@@]2(c3ccc(Cl)c(Cl)c3)CN(c3ccccc3)C(=O)CO2)CC1 | inactive |
| CN1C(=O)c2ccccc2C1=O | inactive |
| CC(=O)Oc1ccc([N+](=O)[O-])cc1CCl | inactive |
| C=C(C)C(=O)OCCOCCOC(=O)C(=C)C | inactive |
| CC(=O)N/N=C/c1ccc([N+](=O)[O-])o1 | inactive |
| CC1(C)O[C@@H]2C[C@H]3[C@@H]4C[C@H](F)C5=CC(=O)C=C[C@]5(C)[C@H]4[C@@H](O)C[C@]3(C)[C@]2(C(=O)CO)O1 | inactive |
